Source: PubChem (National Center for Advancing Translational Sciences (NCATS))
The sample as a whole holds a higher share of hits than the screen did.
APE1 inh: APE1 (human) endonuclease inhibition; AID 2517; Potency, µM (doses to about 65.8 µM), for the others: top-dose activity change, negative = inhibition, most hits filed as inhibitors; recombinant APE1, TAMRA/BHQ-2 abasic DNA cleavage fluorescence; 0.35% of 350,000 active;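 note: plate controls were vehicle for no effect and reference inhibitor for full effect; nearly all actives have a fitted effect of over 55% in size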
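Enzyme (0.75 nM final) and test compound are incubated 15 min at room temperature before adding 50 nM quenched THF abasic-site duplex. Cleavage dequenches TAMRA, followed at 525/598 nm over three reads one minute apart.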
BLM inh: inhibitors of human Bloom syndrome helicase BLM; recombinant BLM DNA unwinding, fluorescence dequenching; AID 2528; 0.2% of 350,000 active; Potency, µM (doses to about 56.1 µM), for the others: at the highest dose activity change, negative = inhibition, hits mostly inhibitors; P54132;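 note: plate controls were vehicle for no effect and no enzyme for full effect; nearly all actives have a fitted effect of over 35% in size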
TDP1 block: blocks human tyrosyl-DNA phosphodiesterase 1. AID 485290. Potency, µM (top dose mostly 130 µM), for the others: at the top dose activity change, negative = inhibition, most hits filed as inhibitors. 0.28% of 350,000 active. recombinant TDP1, AlphaScreen DNA substrate cleavage. Q9NUW8; note: nearly all actives have a fitted effect of over 40% in size
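Enzyme-compound mixtures sat 15 min at room temperature, followed by a 5 min reaction with 15 nM final substrate and 10 min with AlphaScreen beads. Recombinant human Tdp1 was used at 1 nM final.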
RECQ1 inh: inhibitors of human RECQ1 DNA helicase. P46063. RECQ1 DNA unwinding, red fluorescence kinetic read. Potency, µM (highest dose often 57.3 µM), inactives show at the top dose activity, negative = inhibition, actives largely listed as inhibitors. 0.54% of 240,000 active. AID 2549;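 note: plate controls were vehicle for no effect and no enzyme for full effect; nearly all actives have a fitted effect of over 30% in size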
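50 nM RECQ1T1 preincubated 15 min with compound in Tris pH 8.0 buffer with MgCl2, DTT, Tween-20 and 2.5 ug/ml poly(dI-dC); started with 200 nM TAMRA/BHQ-2 forked duplex and 2 mM ATP. Unwinding read as fluorescence (525/598 nm), two reads 2 h apart.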
JMJD2E inh: inhibitors of human JMJD2E histone demethylase. 1.6% of 230,000 active. AID 2147. B2RXH2. Potency, µM (series often up to 57.1 µM), without a hit: top-dose activity change, negative = inhibition, usual class: inhibitors. JMJD2E catalytic domain, FDH-coupled NADH fluorescence (FDH is formaldehyde dehydrogenase);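 note: 0% = wells with enzyme and -100% = buffer wells without enzyme; nearly all actives have a fitted effect of over 50% in size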
GCN5L2 inh: GCN5L2 (KAT2A) acetyltransferase inhibition; Q92830; GCN5L2 HAT assay, ThioGlo1 CoA-SH fluorescence; Potency, µM (series often up to 58.9 µM), without a hit: at the highest dose activity change, negative = inhibition, actives largely listed as inhibitors; 0.21% of 390,000 active
Target sequence (Q92830 whole entry, looked up): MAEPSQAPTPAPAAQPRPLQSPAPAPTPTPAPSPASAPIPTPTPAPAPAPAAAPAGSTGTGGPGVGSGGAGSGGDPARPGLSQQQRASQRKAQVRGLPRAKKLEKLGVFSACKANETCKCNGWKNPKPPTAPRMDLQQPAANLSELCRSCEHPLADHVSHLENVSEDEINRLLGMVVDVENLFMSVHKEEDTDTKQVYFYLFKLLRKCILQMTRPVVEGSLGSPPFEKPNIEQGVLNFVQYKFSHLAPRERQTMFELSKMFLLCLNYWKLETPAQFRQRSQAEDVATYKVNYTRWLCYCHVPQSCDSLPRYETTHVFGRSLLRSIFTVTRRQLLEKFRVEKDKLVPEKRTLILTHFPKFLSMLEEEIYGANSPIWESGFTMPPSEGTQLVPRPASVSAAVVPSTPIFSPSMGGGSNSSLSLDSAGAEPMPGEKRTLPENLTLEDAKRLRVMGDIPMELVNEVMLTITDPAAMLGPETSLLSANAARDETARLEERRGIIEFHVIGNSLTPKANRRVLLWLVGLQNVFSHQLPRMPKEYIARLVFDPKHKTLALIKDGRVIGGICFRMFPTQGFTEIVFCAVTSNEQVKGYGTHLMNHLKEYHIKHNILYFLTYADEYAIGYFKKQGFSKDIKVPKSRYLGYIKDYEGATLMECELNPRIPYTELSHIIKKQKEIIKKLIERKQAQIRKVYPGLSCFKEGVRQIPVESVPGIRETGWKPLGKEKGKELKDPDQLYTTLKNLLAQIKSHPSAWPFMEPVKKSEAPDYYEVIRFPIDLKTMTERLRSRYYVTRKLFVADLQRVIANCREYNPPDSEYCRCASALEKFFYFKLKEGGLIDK
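Fluorescence readout, Ex340nm/Em540nm: ThioGlo1 (50uM final) reacts with free CoA thiol released as 20nM GCN5L2 acetylates H3(1-25) peptide (75uM) using acetyl-CoA (70uM). Compound and enzyme sat 15 min beforehand; 20 min room-temperature reaction.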
Numbers without * were called inactive; i = inactive; ? = inconclusive; · = no result given; ! = not confirmed by another sample; [ ] = dose if it differs, or a comment. Unless noted, calls come from the whole dose curve; as a rule, active = well fitted curve in the direction sought with a large enough effect; inconclusive = small, poorly fitted or top-dose-only effect, or another doubt; inactive = no such curve, though single readings can be large; an effect the other way counts as inactive or inconclusive. Unless noted, % is set by controls: 0 for no effect and ±100 for the full control effect; potency is the fitted concentration of half-maximal effect.

SMILES	APE1 inh	BLM inh	TDP1 block	RECQ1 inh	JMJD2E inh	GCN5L2 inh
COc1ccccc1Nc1nc(-c2c(C)[nH]c3ccccc23)cs1	9.1%	-0.9%	12.8%	-11.7%	28.2µM*	-3.0%
COc1ccc(-c2nc3ccccc3nc2-c2ccc(OC)cc2)cc1	19.1%	-8.9%	·	·	·	-14.8%
CCOc1ccc(/C=N/NC(=O)c2cc(-c3ccco3)nc3ccccc23)cc1	4.2%	-4.9%	3.4%	0.1%	?	-16.4%
Oc1ccc(NCc2ccccc2OCc2ccccc2)cc1	?	?	8.5%	-4.9%	11.2µM*	-8.8%
Cc1ccc(NC(=O)CSCC(=O)Nc2nnc(C)s2)cc1	10.5%	·	·	·	·	0.7%
O=C1C(C2=NC(c3ccccn3)C3C(=O)N(c4ccc(OC(F)(F)F)cc4)C(=O)C23)=C(O)c2ccccc21 (stereo unspecified)	-0.9%	0.1%	·	i	2.7%	0.0%
CC(/C=C/c1ccco1)=N\NC(=O)c1cc(C)[nH]n1	-5.8%	-23.7%	2.1%	31.6µM*	?	-19.7%
C=CCn1c(SCC(=O)NC(=O)NCc2ccco2)nc2sc(CC)cc2c1=O	31.6µM*	-21.0%	?	-26.2%	-4.6%	-10.7%
CCOc1ccc(-c2c(C(=O)N/N=C/c3cccnc3)nnn2-c2nonc2N)cc1	-9.7%	-16.5%	50.1µM*	·	·	-5.7%
COc1ccc(CCNCC(=O)Nc2ccc(C)c(S(=O)(=O)N(C)C)c2)cc1OC	2.9%	5.3%	79.4µM*	-12.7%	?	-12.3%
CCOc1ccc(C(=O)c2ccc(O)c(O)c2O)cc1	?	-19.0%	-8.1%	?	14.1µM*	-11.0%
C=CC1=C(C)C2=NC1=CC1=NC(=CC3=NC(=CC4=NC(=C2)C(C)=C4CCC(=O)O)C(CCC(=O)O)=C3C)C(C=C)=C1C.[Zn]	4.47µM*	35.5µM*	·	12.6µM*	?	-13.8%
CO/C=C\C=C/c1nnn(-c2ccc(Cl)cc2)n1	0.3%	-1.6%	5.1%	-1.1%	25.1µM*	-11.6%
Cc1ccc(C(=O)NCC(=O)OCC(=O)c2cccc3ccccc23)cc1	·	·	0.2%	·	·	·
O=C(OC(C(=O)O)C(OC(=O)c1ccccc1)C(=O)NCc1ccccc1)c1ccccc1 (stereo unspecified)	13.7%	-3.2%	1.9%	-8.4%	6.6%	-17.8%
CC1=C(C(=O)O)N2C(=O)[C@@H](NC(=O)C(N)C3=CCC=CC3)[C@H]2SC1 (stereo partly specified)	-6.9%	·	9.1%[56.1 µM]	i	22.4µM*	7.7%
CN(C)/C=C/C=C1C(=O)CCCC1=O	?	-8.6%	22.4µM*	-9.2%	-6.2%	-13.5%
Cc1cccc(-n2c(O)c(C=Nc3ccccc3O)c3ccccc3c2=O)n1	?	15.8µM*	·	-27.7%	-5.8%	-7.3%
COc1ccc(OC)c(-c2nc3cc4ccccc4cc3nc2-c2ccccc2)c1	-6.0%	-10.6%	-2.6%	3.16µM*	-2.5%	-18.4%
COc1ccc2c(c1OC)C(Cc1ccccc1)N1CCc3cc4c(cc3C1C2)OCO4 (stereo unspecified)	6.7%	-5.7%	25.0%	i	?	?
CNc1ncnc2c1ncn2[C@@H]1O[C@H](COP(=O)(O)O)[C@@H](O)[C@H]1O	-0.4%	·	6.1%	1.8%	·	2.2%
COc1ccc(CCNC(=O)c2ccc3c(c2)CCN3S(=O)(=O)c2ccc(C)cc2)cc1OC	·	-1.2%	4.7%	·	·	-6.5%
CC(C)c1cc(C(=O)Nc2sc3c(c2C#N)CCC3)no1	-5.2%	-4.3%	6.8%	i	-0.4%	-8.6%
CCCc1cc(=O)[nH]c(SCC(=O)N2N=C(c3ccc(Cl)cc3)CC2c2ccco2)n1 (stereo unspecified)	7.9%	-5.0%	-2.3%	7.2%	0.5%	-11.3%
c1ccc2c(NC3CCNCC3)nc(-c3ccoc3)nc2c1	-2.7%	60.3%	·	-4.0%	·	-13.3%
SMILES	APE1 inh	BLM inh	TDP1 block	RECQ1 inh	JMJD2E inh	GCN5L2 inh
CCN1C(=O)/C(=C2\SC(=S)N(NC(=O)c3ccccc3O)C2=O)c2ccccc21	-1.0%	-0.1%	·	-6.0%	25.1µM*	-28.8%
Oc1cc(O)c2c(c1)O[C@H](c1ccc(O)c(O)c1)[C@@H](O)C2	11.2µM*!	-2.5%	-6.4%	?	25.1µM*	-2.2%
NS(=O)(=O)c1cccc2c1c([N+](=O)[O-])cc1[nH]c(=O)c(=O)[nH]c12	1.58µM*	-4.7%	·	1.41µM*!	-27.4%	?
Cc1ccc(S(=O)(=O)Nc2ccc3c(c2)c(C(=O)OC(C)C)c(C)n3S(=O)(=O)c2ccc(C)cc2)cc1	·	-11.8%	·	·	·	-27.8%
COc1cc(NC(=O)C2CCN(S(=O)(=O)c3c(C)noc3/C=C/c3c(C)cc(C)cc3C)CC2)cc(OC)c1	·	-0.4%	4.1%	·	·	-13.2%
COc1cccc(/C=N/Nc2ncnc3c2[nH]c2ccc(C)cc23)c1OC	1.5%	14.1µM*	·	-7.8%	?	-19.8%
CCOc1cccc(C2C=C(c3ccc4c(c3)OCO4)NC(c3cccc(Br)c3)N2)c1O (stereo unspecified)	·	·	2.0%	·	·	·
Cc1cc(C)c2sc(NNC(=O)c3ccc(S(=O)(=O)N4CCc5ccccc5C4)cc3)nc2c1	-5.8%	3.4%	10.5%	-4.1%	12.6µM*	-8.5%
COc1ccccc1S(=O)(=O)Cc1ccc(C(=O)NCc2ccc(Cl)cc2)o1	·	-1.2%	4.6%	·	·	-6.4%
Cc1[nH]c2ccccc2c1CN1CCC(Cc2ccccc2)CC1	-10.8%	-2.5%	6.3%	-3.9%	25.1µM*	2.9%
CC[C@H](C)[C@H](NC(=O)[C@H](C)NC(=O)[C@H](CC(=O)O)NC(=O)[C@H](CO)NC(=O)[C@@H](N)Cc1cnc[nH]1)C(=O)N[C@@H](Cc1ccccc1)C(=O)N[C@H](C(=O)N[C@@H](CCC(N)=O)C(=O)N[C@@H](CCC(N)=O)C(=O)N[C@@H](Cc1ccc(O)cc1)C(=O)N[C@@H](CO)C(=O)N[C@@H](CCCCN)C(=O)N[C@@H](CC(C)C)C(=O)N[C@@H](CC(C)C)C(=O)N[C@@H](C)C(=O)N[C@@H](CCCCN)C(=O)N[C@@H](CC(C)C)C(=O)N[C@@H](C)C(=O)N[C@@H](CC(C)C)C(=O)N[C@@H](CCC(N)=O)C(=O)N[C@@H](CCCCN)C(=O)N[C@@H](Cc1ccc(O)cc1)C(=O)N[C@@H](CC(C)C)C(=O)N[C@@H](C)C(=O)N[C@@H](CO)C(=O)N[C@H](C(=O)N[C@@H](CC(C)C)C(=O)NCC(=O)N[C@@H](CO)C(=O)N[C@@H](CCCNC(=N)N)C(=O)N[C@H](C(=O)N[C@@H](CO)C(=O)N1CCC[C@H]1C(=O)N1CCC[C@H]1C(=O)N1CCC[C@H]1C(N)=O)[C@@H](C)O)[C@@H](C)CC)[C@@H](C)O	?	-4.9%	7.5%	-14.3%	·	?
N#C/C(=C\c1ccc(OC(=O)c2ccc(Br)s2)cc1)c1nc2ccccc2[nH]1	-2.2%	-26.0%	6.7%	17.7%	17.8µM*	-16.6%
OC1(C#CCN2CCOCC2)CCCCC1	5.9%	3.2%	-4.9%	-2.9%	-6.4%	2.6%
c1cncc(CNc2ncnc3ccc(-c4ccco4)cc23)c1	-11.8%	·	·	·	·	-2.3%
O=C1CCCC2=C1C(c1ccc(Br)cc1)c1c([nH]c(=S)[nH]c1=O)N2 (stereo unspecified)	-0.3%	-3.9%	4.6%	?	?	?
Cc1cc(C(=O)O)ccc1-c1ccc(/C=C2\SC(=O)N(CC(=O)Nc3ccc4c(c3)OCO4)C2=O)o1	6.7µM*	11.2µM*	8.91µM*	·	·	-20.6%
O=S(=O)(c1ccc2c(c1)OCO2)N1CCN(c2nc(-c3cccs3)nc3ccccc23)CC1	·	·	0.4%	·	·	·
Nc1ncnc2c1nc(Cl)n2[C@@H]1O[C@H](CO)[C@@H](O)[C@@H]1O	·	·	0.5%	·	·	·
O=C(CNC(=O)c1ccc(-c2ccccc2)cc1)OC(C(=O)Nc1cc(C(F)(F)F)ccc1Cl)c1ccccc1 (stereo unspecified)	·	·	1.0%	·	·	·
